# Screens (PubChem)
# Coupling enz – inhibits coupling enzyme system, counter-screen for aldolase hits; coupling enzyme system counterscreen, AmpLite Red fluorescence; activity change, negative = inhibition, % at 58.2 µM, hits read low; hit rate 0.67% among 290,000; AID 2472; in the data active = activity change below about -30%
#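 Fluorescence at 525 nm excitation and 598 nm emission measured inhibition of the coupled detection system without aldolase. Compounds (at 57.5 uM final) were preincubated 10 min at room temperature with coupling enzyme reagent before a 20 min substrate/AmpLite Red step.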
# Tau fluor counter – counter-screen for tau fibril formation inhibitors; tau K18 P301L Alexa594 fluorescence, heparin fibrillization; Potency, µM (series often up to 57.7 µM); hit rate 0.93% among 280,000; also: nearly all actives have a fitted effect of over 55% in size
#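 Human K18 P301L tau (15 uM unlabeled plus 0.24 uM Alexa 594-labeled, final) in 100 mM sodium acetate pH 7 was mixed with compound and 20 uM heparin and incubated 6 hr at 37 C.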
# Tau ThT inhib – blocks human tau fibril formation measured by thioflavin T; hit rate 2.1% among 270,000; P10636; Potency, µM (doses to about 57.4 µM), actives largely listed as inhibitors; AID 1460; recombinant tau K18 P301L (four-repeat tau fragment), heparin-induced fibrillization, ThT fluorescence; also: nearly all actives have a fitted effect of over 55% in size
# Target sequence (P10636 561-689 P618L limits assumed): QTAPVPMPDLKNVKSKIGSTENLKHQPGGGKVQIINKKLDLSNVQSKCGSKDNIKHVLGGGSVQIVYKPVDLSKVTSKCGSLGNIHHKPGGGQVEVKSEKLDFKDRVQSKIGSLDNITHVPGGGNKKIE
#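 Heparin-induced fibrillization of the P301L-mutant K18 repeat-domain fragment of human tau was followed by ThT binding in quantitative high-throughput format.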
# Tau fibril FP – inhibitors of human tau fibril formation. P10636. hit rate 0.39% among 280,000. K18 P301L tau heparin fibrillization, Alexa594 FP, 6 h. Potency, µM (titrated, usually from 57.7 µM), hits mostly inhibitors. AID 1468; also: nearly all actives have a fitted effect of over 55% in size
#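 Recombinant K18 P301L […], labeled with Alexa 594 at 0.24 uM over 15 uM unlabeled; heparin inducer 20 uM final; 37 C, 6 hr; FP endpoint.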
# Numbers stand for hits; 0 = inactive; ? = inconclusive; - = no result shown; ! = not active in a repeat; [ ] = remark or other dose. This is a sample that favours compounds with a hit; in the whole collection about 2.7% have one here. Unless noted, calls follow the shape of the dose curve; as a rule, active = well fitted curve in the direction sought with a large enough effect; inconclusive = small, poorly fitted or top-dose-only effect, or another doubt; inactive = no such curve, though single readings can be large; an effect the other way counts as inactive or inconclusive.
SMILES,Coupling enz,Tau fluor counter,Tau ThT inhib,Tau fibril FP
CCOc1ccccc1NS(=O)(=O)c1cccs1,-41,0,0,0
CCCN(CCC)CCNC(=O)CN1C(=O)COc2ccc(S(=O)(=O)N3CCC(C)CC3)cc21,-,0,0,0
Cc1cccc(C)c1OCc1nc2ccccc2c(=O)n1/N=C/c1c[nH]c2ccccc12,0,3.5µM[quencher],0,?
Cc1cccc(C)c1NC(=O)C(=O)NCC(c1cccnc1)N1CCc2ccccc21 (configuration not stated),-,0,0,0
CN(C)c1ccc(N=Nc2ccc(S(N)(=O)=O)cc2)cc1,0,-,-,-
Cc1coc2c1C(=O)C(=O)c1c-2ccc2c1CCCC2(C)C,-40,?,14µM,?
CCOC(=O)C(NC(=O)CC)(N1CCc2ccccc2C1)C(F)(F)F (configuration not stated),0,0,22µM,?
CCCOC(=O)c1ccc(Oc2c(-c3ccc(O)cc3O)n[nH]c2C)cc1,0,0,0,0
O=c1cc(CSc2nc3ccccc3[nH]2)c2ccccc2[nH]1,0,0,0,0
Cn1ncc([N+](=O)[O-])c1C(=O)N/N=C/c1cccc([N+](=O)[O-])c1,-35,0,0,0
O=C(Nc1ccc(Cl)cc1Cl)c1cc(S(=O)(=O)NCc2ccc3c(c2)OCO3)ccc1F,-,0,0,0
Cc1cc(C)cc(NC(=O)C2CCN(S(=O)(=O)c3cccc(-c4noc(C)n4)c3)CC2)c1,-,0,0,0
COc1ccc(-c2cc(C(F)(F)F)nc(SCC(=O)Nc3ccc4c(c3)OCO4)n2)cc1,0,0,0,0
CCN(c1ccccc1)S(=O)(=O)c1nnc(NC(=O)COc2ccccc2F)s1,-,0,4.5µM,?
Cc1ccc2occ(CC(=O)Nc3ccc(Cl)c(C(F)(F)F)c3)c2c1,-,?,0,14.1µM
CC(C)C[C@H](NC(=O)c1nc[nH]c1C(=O)N[C@@H](CC(C)C)C(=O)OC(C)(C)C)C(=O)OC(C)(C)C,0,0,0,0
Clc1ccc(Nc2nc(C3CC3)cs2)cc1,0,15.8µM[quencher],?,?
Cc1ccc[n+](/C(C(=S)NCc2ccco2)=C(/[O-])c2ccccc2Cl)c1,-32.4,0,0,0
Cc1cc(O)c(C=O)c2c1C(=O)Oc1c(CO)c(O)c3c(c1O2)C(O)OC3=O (configuration not stated),0,?,?,16µM
Cc1ccc(CNC(=O)CN(c2cc(C)cc(C)c2)S(=O)(=O)c2c(C)noc2C)cc1,-,0,0,0
CC(=O)c1cccc(NC(=O)Cn2c(=O)c(CNc3ccc(C)cc3)cc3cc4c(cc32)OCCO4)c1,-,17.8µM[quencher],0,?
Cn1c2c(c(=O)n(C)c1=O)C1(C(=O)Nc3ccccc31)C(C#N)=C(N)O2 (configuration not stated),-54,0,14µM,?
CC(=O)C(Sc1nccc(-c2cccs2)n1)C(C)=O,-51,0,0,0
Cc1cc(C)c(S(=O)(=O)N2CCC(n3c(C(F)(F)F)nc4cccnc43)CC2)c(C)c1,-,0,0,0
CC(=O)Nc1ccc(NC(=O)c2cc(-c3cc(C)cc(C)c3O)n[nH]2)cc1,0,-,-,-
SMILES,Coupling enz,Tau fluor counter,Tau ThT inhib,Tau fibril FP
CC[C@H](C)[C@H](NC(=O)[C@H](CCC(=O)O)NC(=O)CNC(=O)[C@H](CCCCN)NC(=O)[C@H](CCC(=O)O)NC(=O)[C@H](CCSC)NC(=O)[C@H](CCSC)NC(=O)[C@H](CCSC)NC(=O)[C@H](CCC(=O)O)NC(=O)CNC(=O)[C@H](CO)NC(=O)[C@H](CO)NC(=O)[C@H](CO)NC(=O)[C@@H](N)CC(N)=O)C(=O)N[C@@H](CCCCN)C(=O)O,0,-,-,-
CCOc1ccc(Br)cc1S(=O)(=O)Nc1ccc(C(=O)OCC(=O)Nc2ccc(C#N)cc2)cc1,0,?,0,25.1µM
O=C1c2ccccc2-c2onc3c(N4CCN(C5CCCCC5)CC4)cc(NCCO)c1c23,-,?,7.1µM,0
O=C(O)c1c(C(=O)O)c2ccccc2[nH]c1=O,-32.8,0,0,0
Cc1cccc(NC(=O)c2nc[nH]c2C(=O)N[C@@H](CC(C)C)C(=O)OC(C)(C)C)c1,0,?,0,13µM
Cc1coc2c1C(=O)C(=O)c1c-2ccc2c(C)cccc12,-55,0,2µM,?
Cc1cc(C)n2nc(C(=O)Nc3cccc(S(=O)(=O)N(C)c4ccccc4)c3)nc2n1,0,0,0,0
COc1ccc(Nc2cc(C)c3ccccc3n2)cc1,0,?,?,0
COc1ccccc1Nc1c2c(nc3ccc(NC(=O)/C=C/c4cccc(OC)c4OC)cc13)CCCC2,-,?,14.1µM,0
CC(=O)Nc1cccc(-c2csc(Nc3cc(C)ccn3)n2)c1,0,18µM[quencher],?,0
CC(=Nc1ccccc1N)c1c(C)cc(=O)n(O)c1O,-30.4!,-,-,-
O=[N+]([O-])c1c(Nc2cccc(O)c2)cc(Cl)c2nonc12,0,-,-,-
C[C@@H]1OC(Oc2ccccc2-c2cc(=O)c3c(O)cc(O)c([C@@H]4O[C@H](CO)[C@@H](O)[C@H](O)[C@H]4O)c3o2)[C@H](O)[C@H](O)[C@H]1O (some centres not stated),0,-,-,-
